# Experimental data from PubChem BioAssay (NCI).
# Compounds without any hit were thinned out: in the full panel of roughly 79,000, 15% have a hit. Active and inactive are the calls of the source. No stated cut-off is given here; in the data, active means growth inhibition above about 70%; inactive means the rest.
# Test: NCI Yeast Anticancer Drug Screen. Data for the rad50 strain (AID 155);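 further: 0% = growth of vehicle-only cultures of the same strain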
# Settings: S. cerevisiae rad50 strain growth inhibition; at 50.0 µM; hits give high values
# In short: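 Relative growth inhibition (compound vs vehicle) was measured in yeast with a defined repair-gene alteration.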
row,SMILES,growth inhibition
1,COc1ccc(OC)c2c(NCCNCCO)cc(NCCNCCO)nc12,15.2% (inactive)
2,CC(=O)NNC(=S)N/C=C(\C#N)c1nc2ccccc2s1,22.2% (inactive)
3,COc1ccc(Cc2cc3c(cc2OCCOC(C)=O)OCO3)cc1,16.8% (inactive)
4,NCCC(=O)NCCSSCCNC(=O)CCN,-8.45% (inactive)
5,CCN1CCCC1CO (stereo not drawn),-1.15% (inactive)
6,Cc1cccc(/C=N/Nc2ccc([N+](=O)[O-])cc2[N+](=O)[O-])c1C,11.2% (inactive)
7,N#Cc1c(-c2ccco2)cc(-c2ccccc2)[nH]c1=O,31.8% (inactive)
8,COc1ccc(C(C)Nc2cc(OC)c(OC)c(OC)c2)cc1 (stereo not drawn),-20.2% (inactive)
9,CC1=NN(C(=O)c2ccccc2O)C(=O)/C1=C/c1ccc(O)cc1,6.3% (inactive)
10,[N-]=[N+]=NC12CC3C4CC5CC3C(C1)C(C5)C4C2,10.3% (inactive)
11,C[N+](C)(CCCn1ccnc1[N+](=O)[O-])CCCn1ccnc1[N+](=O)[O-],-15.3% (inactive)
12,O=C1C(=C(C(F)(F)Cl)C(F)(F)Cl)C2CCC1C2 (stereo not drawn),12% (inactive)
13,NC(=O)c1cc[n+](-c2ccc([N+](=O)[O-])cc2[N+](=O)[O-])cc1,19.2% (inactive)
14,O=C(/C=C(\Br)c1ccccc1)c1ccccc1,99.3% (active)
15,Cn1cc(C(=O)C2CCCCC2)ccc1=O,-4.6% (inactive)
16,N#CCC(=O)N1CCCC1,-23.1% (inactive)
17,CC/C(C)=N/NS(C)(=O)=O,12.8% (inactive)
18,CCCCCCCCCCOc1ccc(OCCCCCCCCC)cc1,15.5% (inactive)
